The list is not random: actives were taken first. Their share in the collection is about 1.5%.
TrxR1 inh – qHTS Assay for Inhibitors of Mammalian Selenoprotein Thioredoxin Reductase 1 (TrxR1): qHTS; Thioredoxin reductase 1, cytoplasmic (Rattus norvegicus), O89049; recombinant rTrxR1, NADPH fluorescence consumption, selenite substrate; Potency, µM (top dose mostly 114 µM), for the others: at the highest dose activity change, negative = inhibition, usual class: inhibitors; 390,000 compounds, 1% hits; AID 588453, 2011; note: potency is the fitted concentration of half-maximal effect; % is set by controls: 0 for no effect and ±100 for the full control effect; nearly all actives have a fitted effect of over 65% in size
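Rat TrxR1 (90 nM in the dispensed reagent) was pre-reduced with 400 uM NADPH for 5 min at room temperature, then incubated with compound for 15 min. After 400 uM selenite was added, NADPH fluorescence (Ex 340/Em 450 nm) was followed for 8 min.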
Coupling enz – qHTS Assay for Inhibitors of Fructose-1,6-bisphosphate Aldolase from Giardia Lamblia: Coupling assay counterscreen. coupling enzyme system counterscreen, AmpLite Red fluorescence. activity change, negative = inhibition, % at 58.2 µM, hits read low. 290,000 compounds, 0.67% hits. AID 2472, 2010; in the data active = activity change below about -30%; note: % is set by controls: 0 for no effect and ±100 for the full control effect
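First, compound is pin-transferred into glyceraldehyde-3-phosphate coupling-enzyme reagent at 57.5 uM final and held 10 min at RT. Next, substrate, coupling system and AmpLite Red are added. After 20 min RT, fluorescence (525/598 nm) is read.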
IDH1 R132H inh – qHTS for Inhibitors of mutant isocitrate dehydrogenase 1 (IDH1): qHTS; IDH1-R132H enzyme, NADPH consumption, diaphorase/resazurin fluorescence; Potency, µM (series often up to 76.6 µM), without a hit: top-dose activity change, negative = inhibition, actives largely listed as inhibitors; 390,000 compounds, 0.093% hits; AID 602179, 2012; note: potency is the fitted concentration of half-maximal effect; % is set by controls: 0 for no effect and ±100 for the full control effect; nearly all actives have a fitted effect of over 65% in size
Target sequence (O75874 whole entry R132H, stated change not applied): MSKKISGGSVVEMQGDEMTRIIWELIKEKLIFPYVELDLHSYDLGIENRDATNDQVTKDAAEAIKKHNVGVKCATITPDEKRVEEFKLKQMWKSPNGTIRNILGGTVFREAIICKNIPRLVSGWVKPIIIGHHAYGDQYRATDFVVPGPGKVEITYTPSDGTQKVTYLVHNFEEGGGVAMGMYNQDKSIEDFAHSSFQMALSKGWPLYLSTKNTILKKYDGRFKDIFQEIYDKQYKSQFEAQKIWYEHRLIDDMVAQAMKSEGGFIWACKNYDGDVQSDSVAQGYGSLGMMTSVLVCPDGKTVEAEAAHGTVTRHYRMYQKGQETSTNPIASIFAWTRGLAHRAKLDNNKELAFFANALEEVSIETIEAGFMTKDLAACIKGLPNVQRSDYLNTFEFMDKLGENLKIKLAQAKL
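IDH1-R132H (0.5 ug/mL dispensed) in pH 7.5 Tris buffer was preincubated 30 min with compound, then given a substrate mix of 0.016 mM NADPH and 2 mM alpha-KG for 80 min at room temperature; remaining NADPH was read by diaphorase/resazurin fluorescence.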
Eya2 phos inh – qHTS Assay for Inhibitors of the Phosphatase Activity of Eya2; Protein phosphatase EYA2 (Homo sapiens), O00167; AID 488837, 2010; 330,000 compounds, 0.006% hits; recombinant Eya2, OMFP fluorescence dephosphorylation (OMFP is methylfluorescein phosphate); Potency, µM (doses to about 76.9 µM), for inactives: at the highest dose activity, negative = inhibition, usual class: inhibitors; note: potency is the fitted concentration of half-maximal effect; % is set by controls: 0 for no effect and ±100 for the full control effect
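Eya2 (0.2 uM) preincubated 10 min at ambient with compound, then OMFP substrate added at 50 uM; 10 min reaction in 50 mM HEPES pH 7.5, 50 mM NaCl, 5 uM MgCl2, 0.05% BSA, 1 mM DTT. Fluorescence read at Ex 485/Em 525 nm.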
TrxR1 substrate – qHTS Assay for Substrates of Mammalian Selenoprotein Thioredoxin Reductase 1 (TrxR1): qHTS; Thioredoxin reductase 1, cytoplasmic (Rattus norvegicus), O89049; purified TrxR1 substrate turnover, NADPH consumption readout; Potency, µM (titrated, usually from 114 µM), for inactives: at the highest dose activity change, negative = substrate turnover; 390,000 compounds, 0.01% hits; AID 588456, 2011; note: potency is the fitted concentration of half-maximal effect; % is set by controls: 0 for no effect and ±100 for the full control effect; nearly all actives have a fitted effect of over 50% in size
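Rat TrxR1, dispensed at 90 nM, was prereduced with 400 uM NADPH (final) for 5 min at ~22 deg C, then incubated with compound 15 min before 400 uM selenite. A first-read NADPH fluorescence drop versus no-compound background flagged substrates.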
IDH1 autofl – qHTS for Inhibitors of mutant isocitrate dehydrogenase 1 (IDH1): Cherrypicks Autofluorescence Interference | AID 623980, 2012 | inhibition of signal, % at 51.2 µM | shares compounds with IDH1 R132H inh | Resorufin detection reagent fluorescence interference, cell-free | 750 tested, under 10 active;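 note: 0% = wells with normal resorufin and full inhibition = wells lacking resorufin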
IDH1 WT – qHTS for Inhibitors of mutant isocitrate dehydrogenase 1 (IDH1): Cherrypicks in WT IDH1; shares compounds with IDH1 R132H inh; WT IDH1 enzyme, NADPH diaphorase/resazurin fluorescence; AID 623995, 2012; 750 compounds, 9% hits; Potency, µM (doses to about 115 µM), inactives show at the top dose activity change, negative = inhibition, hits mostly inhibitors;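 note: potency is the fitted concentration of half-maximal effect; 0% = full WT IDH1 enzyme control and full inhibition = no enzyme wells; nearly all actives have a fitted effect of over 55% in size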
Target sequence (O75874 whole entry, looked up): as the sequence (O75874 whole entry R132H, stated change not applied) above, with H132R counted along it
IDH1 R132H conf – qHTS for Inhibitors of mutant isocitrate dehydrogenase 1 (IDH1): Confirmation of Cherrypicks; AID 624002, 2012; shares compounds with IDH1 R132H inh; IDH1 R132H enzyme, NADPH diaphorase/resazurin fluorescence; 750 compounds, 83% hits; Potency, µM (doses to about 76.6 µM), inactives show top-dose activity change, negative = inhibition, most hits filed as inhibitors; note: potency is the fitted concentration of half-maximal effect; nearly all actives have a fitted effect of over 50% in size
* marks the source's active call; other numbers are inactive results; u = inconclusive; x = no result shown; [ ] = remark or other dose. Unless noted, calls come from the whole dose curve; as a rule, active = well fitted curve in the direction sought with a large enough effect; inconclusive = small, poorly fitted or top-dose-only effect, or another doubt; inactive = no such curve, though single readings can be large; an effect the other way counts as inactive or inconclusive.

SMILES	TrxR1 inh	Coupling enz	IDH1 R132H inh	Eya2 phos inh	TrxR1 substrate	IDH1 autofl	IDH1 WT	IDH1 R132H conf
COC(=O)[C@@]12CCCCN1[C@H](c1ccc(-c3ccc4c(c3)OCO4)c(OC)c1)[C@@H]1C(=O)N(C)C(=O)[C@@H]12	27%[57.1 µM]	x	u	10%	14%[57.1 µM]	10	3%	11µM*
COc1cc(SC#N)ccc1N=Cc1c(C)[nH]n(-c2ccc(Cl)cc2)c1=O	14%[57.1 µM]	3	u	12%	1%[57.1 µM]	-1	1%	45µM*
O=C1c2ccccc2-c2n[nH]c(=O)c3ccc(N4CCCCC4)c1c23	9%[57.1 µM]	-4	u	0%	-7%	-4	u	32µM*
CN(C)c1ccc(-c2nn3c(-c4cc(-c5ccccc5)n[nH]4)nnc3s2)cc1	6%	x	x	x	10%	x	x	x
CC(C)(C)CN1CCNC(=O)C1CC(=O)N1CCC(C(=O)N2CCOCC2)CC1 (centres undefined)	-49%	-10	9%	10%	-15%[57.1 µM]	x	x	x
CCNC(=O)/C(C#N)=C/c1c(N2CCOCC2)nc2ccccn2c1=O	19%	2	4%	2%	93%	x	x	x
CC(C)(C)c1ccc(S(=O)(=O)Nc2ccc(Cc3ccncc3)cc2)cc1	1%	-1	u	-12%	-12%	-1	-6%	20µM*
CCNC(=O)/C(C#N)=C/c1c(N(Cc2ccccc2)Cc2ccccc2)nc2ccccn2c1=O	14%	1	u	-3%	2%	-4	1%	20µM*
Cc1cc(C)cc(N(C(=O)CNC(=O)c2ccco2)C(C(=O)NC2CCCCC2)c2cccnc2)c1 (centres undefined)	19%[57.1 µM]	-1	u	-4%	7%[0.0914 µM]	-2	0%	u
CC(C)=CCc1c2c(c3occ(-c4ccc(O)cc4)c(=O)c3c1O)C=CC(C)(C)O2	0%	-7	-4%	u	-17%	x	x	x
COC(=O)[C@@]12CCCCN1[C@H](c1ccc(-c3ccc(F)cc3)c(OC)c1)[C@@H]1C(=O)N(C)C(=O)[C@@H]12	-1%	x	40µM*	-19%	0%	-3	3%	6.3µM*
Cc1ccc(C)c(S(=O)(=O)N(C)c2ccc(OC(=O)CN3C(=O)NC4(CCCC4)C3=O)cc2)c1	9%	x	3%	x	-2%	x	x	x
O=C1/C(=C/c2cccnc2)CC/C1=C\c1cccnc1	-7%	1	-6%	4%	-3%	x	x	x
OC(Cc1ccc2ccccc2n1)c1ccccc1 (centres undefined)	8%	x	x	x	-2%	x	x	x
COc1ccc(-c2c3c(=O)n(C)c(=O)n(C)c3c3n2-c2ccccc2NC3c2ccc(O)cc2O)cc1 (centres undefined)	17%	x	35µM*	x	-3%	-5	-27%	8.9µM*
Cc1cc(C)c(O)c(-c2n[nH]c3c2C(c2cccc(O)c2)N(Cc2ccco2)C3=O)c1 (centres undefined)	2%	-1	16µM*	u	-11%	-8	50µM*	22µM*
CNC(=O)CN1C(=O)c2cccc3cccc1c23	-5%	-1	2%	4%	4%	x	x	x
COc1ccc(N(C(=O)c2snc(C(N)=O)c2N)C(C(=O)NC2CCCC2)c2ccc(F)cc2)c(OC)c1 (centres undefined)	-7%	4	u	13%	17%	-2	-7%	u
C[C@H](C(=O)O)c1ccc2cc(O)ccc2c1	x	0	x	x	x	x	x	x
CCOC(=O)c1ccc(N2C(=O)c3n[nH]c(-c4ccco4)c3C2c2ccc(O)c(OC)c2)cc1 (centres undefined)	u	x	u	x	-2%	3	-7%	20µM*
c1ccc(C2=Nn3c(nnc3-c3cc(-c4ccccc4)n[nH]3)SC2)cc1	3%[57.1 µM]	-1	u	9%	4%[57.1 µM]	-13	u	20µM*
Cc1nc2ccc(NC(=O)N(C(C)C)C(C)C)cc2s1	3%	6	0%	-8%	0%	x	x	x
Cn1c2ccccc2c(=O)c2c(=O)n(C3CCCCC3)c(-c3ccco3)nc21	-6%	12	26µM*	-7%	-9%	-11	24%	22µM*
COc1ccc(-n2cc(-c3ccccc3)c3c(NC4CCCC4)ncnc32)cc1	11%[57.1 µM]	x	32µM*	x	-4%[57.1 µM]	0	-14%	14µM*
CCCS(=O)(=O)c1c(S(=O)(=O)CCC)c2c(N)cccn2c1C(=O)c1ccccc1	-36%	-18	-3%	10%	-13%	x	x	x
SMILES	TrxR1 inh	Coupling enz	IDH1 R132H inh	Eya2 phos inh	TrxR1 substrate	IDH1 autofl	IDH1 WT	IDH1 R132H conf
Cc1ccc(C)c(N(C(=O)c2ccco2)C(C(=O)NC2CCCC2)c2ccco2)c1 (centres undefined)	11%	-1	46µM*	-3%	-1%	-4	13%	20µM*
CCN1C(=O)[C@H]2[C@@H](c3ccc(-c4ccc(OC)cc4)c(OC)c3)N3CCCC[C@@]3(C(=O)OC)[C@H]2C1=O	11%	x	u	-28%	1%	5	-5%	13µM*
O=C(NCc1ccco1)C(c1ccccc1)N(C(=O)Cc1cccs1)c1ccccc1F (centres undefined)	-12%	6	21µM*	-14%	-9%	-4	-1%	14µM*
CCCN1CNc2c(c(=O)[nH]c(=S)n2CCc2cccs2)C1	0%	x	x	x	-3%	x	x	x
CCOC(=O)c1ccccc1NC(=O)c1ccc2c(SCC(=O)O)c3c(nc2c1)CCCC3	-8%	1	41µM*	10%	1%	-2	71µM*	16µM*
COc1ccccc1C1CC(c2ccc(Br)cc2)=NN1C(=O)c1cccnc1 (centres undefined)	15%	3	46µM*	-6%	-1%	0	-5%	22µM*
Cc1ccc(S(=O)(=O)NCc2ccc3[nH]c(C)cc3c2)cc1	5%[57.1 µM]	-8	-6%	-10%	-3%[57.1 µM]	x	x	x
COc1ccc(CCNc2ncnc3nc[nH]c23)cc1	11%	x	x	x	7%	x	x	x

Screening data from PubChem BioAssay.
